# Columns and labels:
# Assay in all cases: DAPPL (digital affinity profiling via proximity ligation, sequencing); 10 mM Tris-HCl pH 7.5, 50 mM NaCl, 1 mM DTT, 4% glycerol, room temperature, 30 min; GST-TFs on glutathione beads, 16-mer random dsDNA library, 0.1% formaldehyde crosslink after washing; high values mean tight binding
# FLI1 = biological target: T1, FLI1 (Homo sapiens, UniProt Q01543 1-452); settings: protein: recombinant; tags: N-terminal GST; dsDNA, one strand shown
# T1 sequence: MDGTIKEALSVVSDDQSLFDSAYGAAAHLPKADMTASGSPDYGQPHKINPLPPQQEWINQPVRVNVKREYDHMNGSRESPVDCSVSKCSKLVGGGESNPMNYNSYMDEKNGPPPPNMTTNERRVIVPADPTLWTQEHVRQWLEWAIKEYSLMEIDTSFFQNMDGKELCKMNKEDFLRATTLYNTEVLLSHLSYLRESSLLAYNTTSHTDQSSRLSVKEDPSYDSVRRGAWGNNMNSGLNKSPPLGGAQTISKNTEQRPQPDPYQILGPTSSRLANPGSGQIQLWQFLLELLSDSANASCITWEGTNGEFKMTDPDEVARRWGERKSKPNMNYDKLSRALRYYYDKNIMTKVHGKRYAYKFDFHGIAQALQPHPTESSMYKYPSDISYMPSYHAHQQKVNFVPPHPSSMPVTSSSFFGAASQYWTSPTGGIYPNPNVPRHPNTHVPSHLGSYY
# How it was run: (§1)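 In yeast, human transcription factors were expressed with a GST fusion, then pulled down on glutathione beads and given DNA barcodes. Pooled with a tag-only sample, they were exposed to 200 nmole of a 16-mer random double-stranded DNA library (Tris/NaCl/DTT/glycerol buffer, room temperature, 30 min), washed, crosslinked with 0.1% formaldehyde, proximity-ligated using BsaI/T4 ligase for 1 h at 37 °C, PCR-amplified and read on an Illumina NextSeq500. Each hexamer's frequency of reads for a factor, divided by the matching frequency for the tag-only sample, gives the binding signal.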
# ELK1 = biological target: T2, ELK1 (Homo sapiens, UniProt P19419 1-428); settings: protein: recombinant; tags: N-terminal GST; dsDNA, one strand shown
# T2 sequence: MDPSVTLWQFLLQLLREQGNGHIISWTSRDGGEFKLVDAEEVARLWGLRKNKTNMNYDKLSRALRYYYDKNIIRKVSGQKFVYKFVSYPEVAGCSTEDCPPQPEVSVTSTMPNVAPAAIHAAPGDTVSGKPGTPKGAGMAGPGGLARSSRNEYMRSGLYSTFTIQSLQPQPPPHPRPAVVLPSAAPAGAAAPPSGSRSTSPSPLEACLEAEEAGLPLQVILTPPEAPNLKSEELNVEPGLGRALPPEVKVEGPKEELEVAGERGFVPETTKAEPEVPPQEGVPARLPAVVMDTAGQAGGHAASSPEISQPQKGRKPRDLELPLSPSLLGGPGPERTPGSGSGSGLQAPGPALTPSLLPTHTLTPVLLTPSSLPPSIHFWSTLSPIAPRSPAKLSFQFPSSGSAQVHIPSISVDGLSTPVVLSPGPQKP
# How it was run: as §1
# GABPA = biological target: T3, GABPA (Homo sapiens, UniProt Q06546 1-454); settings: protein: recombinant; tags: N-terminal GST; dsDNA, one strand shown
# T3 sequence: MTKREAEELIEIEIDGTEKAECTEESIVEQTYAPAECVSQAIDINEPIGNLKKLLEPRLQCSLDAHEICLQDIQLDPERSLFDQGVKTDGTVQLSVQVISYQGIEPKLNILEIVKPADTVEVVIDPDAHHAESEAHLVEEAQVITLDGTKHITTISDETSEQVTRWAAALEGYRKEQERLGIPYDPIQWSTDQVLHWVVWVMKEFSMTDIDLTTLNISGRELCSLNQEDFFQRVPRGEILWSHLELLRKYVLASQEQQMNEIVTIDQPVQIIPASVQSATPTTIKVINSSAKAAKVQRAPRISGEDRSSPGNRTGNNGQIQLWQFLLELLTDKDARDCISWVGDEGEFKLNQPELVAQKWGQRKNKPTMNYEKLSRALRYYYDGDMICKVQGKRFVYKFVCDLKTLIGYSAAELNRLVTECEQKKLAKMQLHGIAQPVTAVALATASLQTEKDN
# How it was run: as §1
# ERG = biological target: T4, ERG (Homo sapiens, UniProt P11308 1-479); settings: protein: recombinant; tags: N-terminal GST; dsDNA, one strand shown
# T4 sequence: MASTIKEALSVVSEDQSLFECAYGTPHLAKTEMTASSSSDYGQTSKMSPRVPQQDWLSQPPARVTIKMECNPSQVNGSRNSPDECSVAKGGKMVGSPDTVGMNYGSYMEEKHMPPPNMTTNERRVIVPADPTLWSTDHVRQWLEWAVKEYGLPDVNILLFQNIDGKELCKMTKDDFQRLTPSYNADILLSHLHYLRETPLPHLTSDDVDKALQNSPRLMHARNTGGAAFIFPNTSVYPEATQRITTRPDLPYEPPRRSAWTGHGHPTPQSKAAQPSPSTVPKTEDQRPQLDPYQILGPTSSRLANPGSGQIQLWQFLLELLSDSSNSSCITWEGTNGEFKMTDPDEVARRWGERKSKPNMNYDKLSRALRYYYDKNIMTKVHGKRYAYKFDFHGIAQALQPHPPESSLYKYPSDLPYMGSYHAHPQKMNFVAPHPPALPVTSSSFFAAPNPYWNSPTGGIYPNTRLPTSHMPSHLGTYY
# How it was run: as §1
# ELF1 = ELF1 (Homo sapiens, UniProt P32519 1-619); settings: protein: recombinant; tags: N-terminal GST; dsDNA, one strand shown
# How it was run: as §1
# EHF = biological target: T5, EHF (Homo sapiens, UniProt Q9NZC4 1-300); settings: protein: recombinant; tags: N-terminal GST; dsDNA, one strand shown
# T5 sequence: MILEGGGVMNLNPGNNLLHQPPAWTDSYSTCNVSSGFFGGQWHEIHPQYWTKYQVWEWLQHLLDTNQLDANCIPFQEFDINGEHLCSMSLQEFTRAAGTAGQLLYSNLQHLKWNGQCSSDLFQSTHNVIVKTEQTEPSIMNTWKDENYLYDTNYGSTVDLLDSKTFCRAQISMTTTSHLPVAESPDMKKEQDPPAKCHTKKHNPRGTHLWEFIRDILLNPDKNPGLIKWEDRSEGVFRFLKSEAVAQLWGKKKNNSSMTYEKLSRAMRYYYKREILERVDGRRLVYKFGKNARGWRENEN
# How it was run: as §1
# SPI1 = SPI1 (Homo sapiens, UniProt P17947 1-270); settings: protein: recombinant; tags: N-terminal GST; dsDNA, one strand shown
# How it was run: as §1
# SPIB = SPIB (Homo sapiens, UniProt Q01892 1-262); settings: protein: recombinant; tags: N-terminal GST; dsDNA, one strand shown
# How it was run: as §1
# ELK3 = biological target: T6, ELK3 (Homo sapiens, UniProt P41970 1-407); settings: protein: recombinant; tags: N-terminal GST; dsDNA, one strand shown
# T6 sequence: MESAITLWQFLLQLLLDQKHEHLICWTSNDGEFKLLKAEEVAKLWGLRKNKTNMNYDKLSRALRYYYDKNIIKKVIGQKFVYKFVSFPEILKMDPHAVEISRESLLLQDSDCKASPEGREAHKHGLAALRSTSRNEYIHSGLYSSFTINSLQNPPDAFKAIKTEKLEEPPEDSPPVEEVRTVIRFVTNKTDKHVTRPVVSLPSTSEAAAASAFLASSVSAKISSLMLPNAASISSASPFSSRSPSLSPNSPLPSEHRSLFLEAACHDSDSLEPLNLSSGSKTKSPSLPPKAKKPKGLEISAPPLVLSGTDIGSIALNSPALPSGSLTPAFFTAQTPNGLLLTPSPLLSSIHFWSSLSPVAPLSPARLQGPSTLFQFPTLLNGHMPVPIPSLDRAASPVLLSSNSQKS
# How it was run: as §1
# FEV = biological target: T7, FEV (Homo sapiens, UniProt Q99581 1-238); settings: protein: recombinant; tags: N-terminal GST; dsDNA, one strand shown
# T7 sequence: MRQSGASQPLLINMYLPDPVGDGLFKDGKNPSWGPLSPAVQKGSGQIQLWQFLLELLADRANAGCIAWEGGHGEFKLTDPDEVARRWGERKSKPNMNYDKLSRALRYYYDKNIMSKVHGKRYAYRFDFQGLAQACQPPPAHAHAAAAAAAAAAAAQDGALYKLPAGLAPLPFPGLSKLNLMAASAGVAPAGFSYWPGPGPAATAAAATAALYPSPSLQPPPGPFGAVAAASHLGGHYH
# How it was run: as §1
# ETV5 = ETV5 (Homo sapiens, UniProt P41161 1-510); settings: protein: recombinant; tags: N-terminal GST; dsDNA, one strand shown
# How it was run: as §1
# HSF1 = HSF1 (Homo sapiens, UniProt Q00613 1-529); settings: protein: recombinant; tags: N-terminal GST; chain copies: 3; dsDNA, one strand shown
# How it was run: as §1
# SPIC = biological target: T8, SPIC (Homo sapiens, UniProt Q8N5J4 1-248); settings: protein: recombinant; tags: N-terminal GST; dsDNA, one strand shown
# T8 sequence: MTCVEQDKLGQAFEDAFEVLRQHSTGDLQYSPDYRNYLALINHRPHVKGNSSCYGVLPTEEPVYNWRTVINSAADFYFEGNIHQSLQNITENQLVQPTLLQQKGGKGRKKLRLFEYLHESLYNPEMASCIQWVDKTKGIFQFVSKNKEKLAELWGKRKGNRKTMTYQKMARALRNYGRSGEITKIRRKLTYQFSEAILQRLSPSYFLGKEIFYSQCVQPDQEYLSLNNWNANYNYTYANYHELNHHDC
# How it was run: as §1
# ELF4 = ELF4 (Homo sapiens, UniProt Q99607 1-663); settings: protein: recombinant; tags: N-terminal GST; dsDNA, one strand shown
# How it was run: as §1
# ELK4 = biological target: T9, ELK4 (Homo sapiens, UniProt P28324-2 1-405); settings: protein: recombinant; tags: N-terminal GST; dsDNA, one strand shown
# T9 sequence: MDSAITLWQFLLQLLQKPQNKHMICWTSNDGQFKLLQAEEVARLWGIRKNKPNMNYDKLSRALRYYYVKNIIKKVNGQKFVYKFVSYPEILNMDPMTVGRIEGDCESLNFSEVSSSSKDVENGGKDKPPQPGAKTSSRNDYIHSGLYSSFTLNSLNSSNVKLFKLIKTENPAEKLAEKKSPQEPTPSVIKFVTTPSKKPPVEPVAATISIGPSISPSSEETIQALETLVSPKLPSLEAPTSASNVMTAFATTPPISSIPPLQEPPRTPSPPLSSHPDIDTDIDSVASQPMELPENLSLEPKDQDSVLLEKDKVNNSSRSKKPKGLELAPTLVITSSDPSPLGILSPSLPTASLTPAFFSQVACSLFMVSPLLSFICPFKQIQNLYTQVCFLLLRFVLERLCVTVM
# How it was run: as §1
# ETV2 = biological target: T10, ETV2 (Homo sapiens, UniProt O00321 1-342); settings: protein: recombinant; tags: N-terminal GST; dsDNA, one strand shown
# T10 sequence: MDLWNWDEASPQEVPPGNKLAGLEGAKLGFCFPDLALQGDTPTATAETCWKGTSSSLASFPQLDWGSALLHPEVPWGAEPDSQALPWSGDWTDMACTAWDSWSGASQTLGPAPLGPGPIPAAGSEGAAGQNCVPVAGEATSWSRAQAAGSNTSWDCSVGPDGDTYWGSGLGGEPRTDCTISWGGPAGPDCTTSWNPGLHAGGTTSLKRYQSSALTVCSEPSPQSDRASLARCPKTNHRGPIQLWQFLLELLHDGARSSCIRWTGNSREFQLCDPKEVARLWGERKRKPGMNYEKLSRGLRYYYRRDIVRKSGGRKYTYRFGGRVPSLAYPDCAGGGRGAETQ
# How it was run: as §1
# ELF3 = biological target: T11, ELF3 (Homo sapiens, UniProt P78545 1-371); settings: protein: recombinant; tags: N-terminal GST; dsDNA, one strand shown
# T11 sequence: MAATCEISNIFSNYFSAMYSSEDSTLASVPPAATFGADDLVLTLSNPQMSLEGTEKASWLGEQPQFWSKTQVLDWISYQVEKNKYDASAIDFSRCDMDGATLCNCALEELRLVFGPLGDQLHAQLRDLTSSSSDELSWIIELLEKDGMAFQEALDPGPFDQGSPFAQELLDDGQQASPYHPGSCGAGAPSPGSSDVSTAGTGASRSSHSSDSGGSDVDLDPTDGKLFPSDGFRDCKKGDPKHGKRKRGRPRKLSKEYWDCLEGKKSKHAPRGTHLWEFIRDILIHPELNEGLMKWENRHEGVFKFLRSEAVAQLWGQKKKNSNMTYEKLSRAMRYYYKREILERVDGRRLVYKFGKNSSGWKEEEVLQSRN
# How it was run: as §1
# ETV1 = ETV1 (Homo sapiens, UniProt P50549 1-477); settings: protein: recombinant; tags: N-terminal GST; dsDNA, one strand shown
# How it was run: as §1
# ELF4, sequence (Q99607 whole entry): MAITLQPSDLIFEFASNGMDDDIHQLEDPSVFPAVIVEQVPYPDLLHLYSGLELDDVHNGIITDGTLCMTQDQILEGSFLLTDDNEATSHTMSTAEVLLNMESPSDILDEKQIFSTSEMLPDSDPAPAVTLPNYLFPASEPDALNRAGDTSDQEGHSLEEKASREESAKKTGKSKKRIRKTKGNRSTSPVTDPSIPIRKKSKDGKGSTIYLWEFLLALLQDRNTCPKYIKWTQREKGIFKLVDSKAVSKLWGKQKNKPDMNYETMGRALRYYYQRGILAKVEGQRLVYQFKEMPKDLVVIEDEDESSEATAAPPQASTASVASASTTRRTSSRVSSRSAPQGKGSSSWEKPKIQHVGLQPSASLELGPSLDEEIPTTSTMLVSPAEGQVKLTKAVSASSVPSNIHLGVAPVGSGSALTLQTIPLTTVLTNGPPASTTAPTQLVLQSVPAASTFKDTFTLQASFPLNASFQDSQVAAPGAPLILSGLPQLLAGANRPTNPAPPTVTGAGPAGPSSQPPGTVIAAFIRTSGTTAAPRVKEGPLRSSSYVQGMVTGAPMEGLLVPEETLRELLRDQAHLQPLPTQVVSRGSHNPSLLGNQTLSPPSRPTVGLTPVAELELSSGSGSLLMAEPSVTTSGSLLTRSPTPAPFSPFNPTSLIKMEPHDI
# ELF1, sequence (P32519 whole entry): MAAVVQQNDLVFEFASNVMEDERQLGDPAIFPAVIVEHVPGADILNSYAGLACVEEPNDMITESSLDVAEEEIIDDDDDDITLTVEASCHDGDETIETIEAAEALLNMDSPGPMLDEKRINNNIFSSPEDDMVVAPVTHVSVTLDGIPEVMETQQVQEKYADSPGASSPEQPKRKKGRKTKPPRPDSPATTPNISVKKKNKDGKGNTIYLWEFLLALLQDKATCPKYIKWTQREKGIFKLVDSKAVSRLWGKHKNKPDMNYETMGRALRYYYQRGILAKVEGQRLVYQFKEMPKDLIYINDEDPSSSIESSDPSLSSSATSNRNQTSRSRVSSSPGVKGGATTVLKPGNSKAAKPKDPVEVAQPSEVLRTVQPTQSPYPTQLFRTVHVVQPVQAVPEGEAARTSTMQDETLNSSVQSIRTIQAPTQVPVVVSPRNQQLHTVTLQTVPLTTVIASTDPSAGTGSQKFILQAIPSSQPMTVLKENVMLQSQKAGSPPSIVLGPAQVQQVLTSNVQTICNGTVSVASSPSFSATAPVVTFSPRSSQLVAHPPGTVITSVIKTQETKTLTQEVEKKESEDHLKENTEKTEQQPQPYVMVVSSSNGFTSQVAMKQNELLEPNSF
# SPIB, sequence (Q01892 whole entry): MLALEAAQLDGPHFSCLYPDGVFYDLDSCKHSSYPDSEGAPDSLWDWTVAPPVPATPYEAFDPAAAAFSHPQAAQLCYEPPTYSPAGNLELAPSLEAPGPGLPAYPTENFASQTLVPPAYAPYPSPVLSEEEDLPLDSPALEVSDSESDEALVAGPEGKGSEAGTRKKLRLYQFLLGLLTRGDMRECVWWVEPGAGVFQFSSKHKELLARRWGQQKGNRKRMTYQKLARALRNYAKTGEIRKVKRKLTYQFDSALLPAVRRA
# HSF1, sequence (Q00613 whole entry): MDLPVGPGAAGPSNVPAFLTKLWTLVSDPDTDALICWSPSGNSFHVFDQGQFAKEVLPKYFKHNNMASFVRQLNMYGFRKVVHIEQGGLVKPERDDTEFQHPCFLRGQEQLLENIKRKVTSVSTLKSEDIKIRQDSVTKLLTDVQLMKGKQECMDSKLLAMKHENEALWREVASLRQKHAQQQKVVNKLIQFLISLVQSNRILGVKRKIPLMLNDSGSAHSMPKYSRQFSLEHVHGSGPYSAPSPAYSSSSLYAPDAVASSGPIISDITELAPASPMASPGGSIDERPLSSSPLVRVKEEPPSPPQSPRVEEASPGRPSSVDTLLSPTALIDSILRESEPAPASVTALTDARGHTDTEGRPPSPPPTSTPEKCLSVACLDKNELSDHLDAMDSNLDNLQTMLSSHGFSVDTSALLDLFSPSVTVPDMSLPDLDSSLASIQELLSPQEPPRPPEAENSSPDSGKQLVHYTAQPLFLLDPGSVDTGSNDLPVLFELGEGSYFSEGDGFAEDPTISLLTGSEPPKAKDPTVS
# ETV1, sequence (P50549 whole entry): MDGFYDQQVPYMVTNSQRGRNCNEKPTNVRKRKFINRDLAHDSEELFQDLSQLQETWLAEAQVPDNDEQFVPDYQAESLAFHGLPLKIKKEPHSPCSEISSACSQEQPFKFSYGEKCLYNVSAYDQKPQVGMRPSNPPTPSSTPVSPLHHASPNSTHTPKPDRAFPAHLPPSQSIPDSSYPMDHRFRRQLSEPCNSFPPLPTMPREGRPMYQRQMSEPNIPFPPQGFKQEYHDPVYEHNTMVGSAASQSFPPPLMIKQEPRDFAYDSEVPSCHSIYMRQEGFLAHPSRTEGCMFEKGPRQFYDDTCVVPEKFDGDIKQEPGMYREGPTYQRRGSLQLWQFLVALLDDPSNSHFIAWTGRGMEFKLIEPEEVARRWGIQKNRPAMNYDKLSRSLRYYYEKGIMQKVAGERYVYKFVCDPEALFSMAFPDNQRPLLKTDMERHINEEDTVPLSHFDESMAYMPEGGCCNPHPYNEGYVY
# ETV5, sequence (P41161 whole entry): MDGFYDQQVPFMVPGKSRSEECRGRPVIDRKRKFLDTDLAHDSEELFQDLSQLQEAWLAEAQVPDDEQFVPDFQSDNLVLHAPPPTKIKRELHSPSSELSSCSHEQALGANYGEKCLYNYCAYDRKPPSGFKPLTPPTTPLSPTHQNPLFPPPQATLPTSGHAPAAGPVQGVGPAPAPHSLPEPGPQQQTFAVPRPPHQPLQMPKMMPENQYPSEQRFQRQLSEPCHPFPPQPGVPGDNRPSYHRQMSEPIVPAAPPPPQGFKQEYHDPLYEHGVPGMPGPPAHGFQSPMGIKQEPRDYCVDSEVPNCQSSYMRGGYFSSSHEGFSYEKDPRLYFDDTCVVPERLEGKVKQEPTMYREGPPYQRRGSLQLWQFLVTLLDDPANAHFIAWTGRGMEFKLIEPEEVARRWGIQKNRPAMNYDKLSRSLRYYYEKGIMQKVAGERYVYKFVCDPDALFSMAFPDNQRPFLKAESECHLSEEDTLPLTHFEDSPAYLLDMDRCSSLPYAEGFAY
sequence,measurement,setting,value
CATTTC,binding signal,FLI1,"1.8 fold enrichment (6-mer frequency, TF over GST control)"
same,binding signal,ELK1,"1.86 fold enrichment (6-mer frequency, TF over GST control)"
same,binding signal,GABPA,"1.64 fold enrichment (6-mer frequency, TF over GST control)"
same,binding signal,ERG,"2.07 fold enrichment (6-mer frequency, TF over GST control)"
same,binding signal,ELF1,"1.63 fold enrichment (6-mer frequency, TF over GST control)"
same,binding signal,EHF,"1.77 fold enrichment (6-mer frequency, TF over GST control)"
same,binding signal,SPI1,"1.97 fold enrichment (6-mer frequency, TF over GST control)"
same,binding signal,SPIB,"1.85 fold enrichment (6-mer frequency, TF over GST control)"
same,binding signal,ELK3,"1.67 fold enrichment (6-mer frequency, TF over GST control)"
same,binding signal,FEV,"2.2 fold enrichment (6-mer frequency, TF over GST control)"
same,binding signal,ETV5,"1.95 fold enrichment (6-mer frequency, TF over GST control)"
same,binding signal,HSF1,"1.13 fold enrichment (6-mer frequency, TF over GST control)"
same,binding signal,SPIC,"1.88 fold enrichment (6-mer frequency, TF over GST control)"
same,binding signal,ELF4,"1.73 fold enrichment (6-mer frequency, TF over GST control)"
same,binding signal,ELK4,"1.66 fold enrichment (6-mer frequency, TF over GST control)"
same,binding signal,ETV2,"1.78 fold enrichment (6-mer frequency, TF over GST control)"
same,binding signal,ELF3,"1.61 fold enrichment (6-mer frequency, TF over GST control)"
same,binding signal,ETV1,"1.84 fold enrichment (6-mer frequency, TF over GST control)"

# Source: paper PMC7862700, “An all-to-all approach to the identification of sequence-specific readers for epigenetic DNA modifications on cytosine”
